# Measurements from PMC7862700, “An all-to-all approach to the identification of sequence-specific readers for epigenetic DNA modifications on cytosine”.
# Experiments:
# Experiment in all cases: DAPPL (digital affinity profiling via proximity ligation, sequencing); 10 mM Tris-HCl pH 7.5, 50 mM NaCl, 1 mM DTT, 4% glycerol, room temperature, 30 min; GST-TFs on glutathione beads, 16-mer random dsDNA library, 0.1% formaldehyde crosslink after washing; high values mean tight binding
# FLI1 = target: T1, FLI1 (Homo sapiens, UniProt Q01543 1-452); conditions: protein: recombinant; tags: N-terminal GST; dsDNA, one strand shown
# T1 sequence: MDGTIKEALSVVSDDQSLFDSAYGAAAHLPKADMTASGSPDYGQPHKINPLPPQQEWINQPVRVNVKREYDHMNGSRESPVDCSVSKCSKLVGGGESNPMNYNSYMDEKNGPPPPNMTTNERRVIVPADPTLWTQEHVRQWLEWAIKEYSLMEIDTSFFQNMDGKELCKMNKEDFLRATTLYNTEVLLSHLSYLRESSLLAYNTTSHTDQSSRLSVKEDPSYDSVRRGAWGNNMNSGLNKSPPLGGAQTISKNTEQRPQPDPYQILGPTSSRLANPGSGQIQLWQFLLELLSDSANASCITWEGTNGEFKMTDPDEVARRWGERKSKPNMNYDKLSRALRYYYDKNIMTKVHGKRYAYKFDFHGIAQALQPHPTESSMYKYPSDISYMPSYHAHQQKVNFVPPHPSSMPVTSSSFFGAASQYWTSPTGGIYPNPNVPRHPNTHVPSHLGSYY
# Procedure, shortened: (§1)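 Beads coated with glutathione captured GST-fused human transcription factors that had been expressed in yeast, and the factors were then given DNA barcodes and pooled with a tag-only sample. The pools were incubated with 200 nmole of a random double-stranded 16-mer DNA library in Tris/NaCl/DTT/glycerol buffer for 30 min at room temperature, washed, crosslinked with 0.1% formaldehyde and proximity-ligated with BsaI/T4 ligase at 37 °C for 1 h. PCR amplification and Illumina NextSeq500 sequencing came last. Binding signal is each hexamer's read frequency for a factor divided by its frequency for the tag-only sample.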
# ELK1 = target: T2, ELK1 (Homo sapiens, UniProt P19419 1-428); conditions: protein: recombinant; tags: N-terminal GST; dsDNA, one strand shown
# T2 sequence: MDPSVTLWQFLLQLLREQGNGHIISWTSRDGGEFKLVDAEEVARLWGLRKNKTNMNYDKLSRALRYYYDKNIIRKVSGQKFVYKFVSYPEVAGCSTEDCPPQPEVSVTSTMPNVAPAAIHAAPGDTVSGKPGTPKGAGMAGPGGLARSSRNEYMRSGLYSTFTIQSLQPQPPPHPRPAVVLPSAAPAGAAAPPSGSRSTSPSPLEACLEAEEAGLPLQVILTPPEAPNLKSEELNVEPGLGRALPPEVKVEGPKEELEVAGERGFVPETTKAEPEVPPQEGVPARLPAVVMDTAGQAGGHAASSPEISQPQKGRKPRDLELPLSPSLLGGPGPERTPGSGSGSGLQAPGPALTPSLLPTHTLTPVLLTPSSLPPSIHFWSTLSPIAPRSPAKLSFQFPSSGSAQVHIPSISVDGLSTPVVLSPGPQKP
# Procedure, shortened: as §1
# GABPA = target: T3, GABPA (Homo sapiens, UniProt Q06546 1-454); conditions: protein: recombinant; tags: N-terminal GST; dsDNA, one strand shown
# T3 sequence: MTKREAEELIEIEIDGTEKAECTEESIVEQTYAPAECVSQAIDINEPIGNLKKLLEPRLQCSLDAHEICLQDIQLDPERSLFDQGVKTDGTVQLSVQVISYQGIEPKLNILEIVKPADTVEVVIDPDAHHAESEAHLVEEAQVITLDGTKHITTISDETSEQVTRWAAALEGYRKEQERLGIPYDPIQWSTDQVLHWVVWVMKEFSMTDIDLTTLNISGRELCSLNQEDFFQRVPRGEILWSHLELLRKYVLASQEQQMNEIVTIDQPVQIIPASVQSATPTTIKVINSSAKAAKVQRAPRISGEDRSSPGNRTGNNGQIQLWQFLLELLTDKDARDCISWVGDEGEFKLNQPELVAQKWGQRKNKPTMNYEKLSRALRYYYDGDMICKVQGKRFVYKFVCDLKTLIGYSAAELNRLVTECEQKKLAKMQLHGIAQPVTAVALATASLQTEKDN
# Procedure, shortened: as §1
# ERG = target: T4, ERG (Homo sapiens, UniProt P11308 1-479); conditions: protein: recombinant; tags: N-terminal GST; dsDNA, one strand shown
# T4 sequence: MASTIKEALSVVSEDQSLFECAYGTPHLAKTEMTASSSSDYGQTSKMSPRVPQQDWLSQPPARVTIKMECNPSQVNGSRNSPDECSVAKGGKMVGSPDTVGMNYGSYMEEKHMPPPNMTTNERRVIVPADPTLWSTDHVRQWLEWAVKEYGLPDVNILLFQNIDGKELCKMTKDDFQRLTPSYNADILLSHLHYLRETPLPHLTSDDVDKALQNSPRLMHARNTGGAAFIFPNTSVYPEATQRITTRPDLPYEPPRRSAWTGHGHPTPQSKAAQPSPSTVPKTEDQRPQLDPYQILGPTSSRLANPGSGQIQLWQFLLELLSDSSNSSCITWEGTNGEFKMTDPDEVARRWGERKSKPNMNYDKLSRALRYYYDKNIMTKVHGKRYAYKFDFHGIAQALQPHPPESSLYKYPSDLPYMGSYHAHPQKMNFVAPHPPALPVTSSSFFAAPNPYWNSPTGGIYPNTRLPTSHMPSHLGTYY
# Procedure, shortened: as §1
# ELF1 = ELF1 (Homo sapiens, UniProt P32519 1-619); conditions: protein: recombinant; tags: N-terminal GST; dsDNA, one strand shown
# Procedure, shortened: as §1
# EHF = target: T5, EHF (Homo sapiens, UniProt Q9NZC4 1-300); conditions: protein: recombinant; tags: N-terminal GST; dsDNA, one strand shown
# T5 sequence: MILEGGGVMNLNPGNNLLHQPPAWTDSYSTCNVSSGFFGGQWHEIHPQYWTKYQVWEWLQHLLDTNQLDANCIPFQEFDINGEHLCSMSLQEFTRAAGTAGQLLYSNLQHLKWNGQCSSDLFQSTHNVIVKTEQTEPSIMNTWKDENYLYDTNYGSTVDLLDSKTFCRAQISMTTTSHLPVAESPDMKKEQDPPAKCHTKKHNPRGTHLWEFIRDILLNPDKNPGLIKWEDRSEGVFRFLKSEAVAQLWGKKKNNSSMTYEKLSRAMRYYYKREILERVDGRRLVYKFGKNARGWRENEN
# Procedure, shortened: as §1
# SPI1 = SPI1 (Homo sapiens, UniProt P17947 1-270); conditions: protein: recombinant; tags: N-terminal GST; dsDNA, one strand shown
# Procedure, shortened: as §1
# SPIB = SPIB (Homo sapiens, UniProt Q01892 1-262); conditions: protein: recombinant; tags: N-terminal GST; dsDNA, one strand shown
# Procedure, shortened: as §1
# ELK3 = target: T6, ELK3 (Homo sapiens, UniProt P41970 1-407); conditions: protein: recombinant; tags: N-terminal GST; dsDNA, one strand shown
# T6 sequence: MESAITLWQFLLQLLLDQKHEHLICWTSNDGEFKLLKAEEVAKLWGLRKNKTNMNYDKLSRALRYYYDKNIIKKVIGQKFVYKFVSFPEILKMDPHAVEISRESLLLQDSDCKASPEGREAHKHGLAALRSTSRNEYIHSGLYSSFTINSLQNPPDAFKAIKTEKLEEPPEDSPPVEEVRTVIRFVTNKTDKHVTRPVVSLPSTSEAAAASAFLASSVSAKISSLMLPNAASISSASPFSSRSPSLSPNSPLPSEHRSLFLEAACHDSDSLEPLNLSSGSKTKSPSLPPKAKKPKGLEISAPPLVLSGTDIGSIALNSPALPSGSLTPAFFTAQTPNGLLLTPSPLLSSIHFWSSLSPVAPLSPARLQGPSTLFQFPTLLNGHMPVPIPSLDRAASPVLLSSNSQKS
# Procedure, shortened: as §1
# FEV = target: T7, FEV (Homo sapiens, UniProt Q99581 1-238); conditions: protein: recombinant; tags: N-terminal GST; dsDNA, one strand shown
# T7 sequence: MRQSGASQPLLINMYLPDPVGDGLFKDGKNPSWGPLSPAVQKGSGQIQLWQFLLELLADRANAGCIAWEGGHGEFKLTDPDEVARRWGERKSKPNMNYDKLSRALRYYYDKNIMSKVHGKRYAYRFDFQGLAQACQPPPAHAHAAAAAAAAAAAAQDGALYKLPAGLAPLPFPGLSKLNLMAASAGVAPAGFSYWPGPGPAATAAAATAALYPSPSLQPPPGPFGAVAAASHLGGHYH
# Procedure, shortened: as §1
# ETV5 = ETV5 (Homo sapiens, UniProt P41161 1-510); conditions: protein: recombinant; tags: N-terminal GST; dsDNA, one strand shown
# Procedure, shortened: as §1
# HSF1 = HSF1 (Homo sapiens, UniProt Q00613 1-529); conditions: protein: recombinant; tags: N-terminal GST; chain copies: 3; dsDNA, one strand shown
# Procedure, shortened: as §1
# SPIC = target: T8, SPIC (Homo sapiens, UniProt Q8N5J4 1-248); conditions: protein: recombinant; tags: N-terminal GST; dsDNA, one strand shown
# T8 sequence: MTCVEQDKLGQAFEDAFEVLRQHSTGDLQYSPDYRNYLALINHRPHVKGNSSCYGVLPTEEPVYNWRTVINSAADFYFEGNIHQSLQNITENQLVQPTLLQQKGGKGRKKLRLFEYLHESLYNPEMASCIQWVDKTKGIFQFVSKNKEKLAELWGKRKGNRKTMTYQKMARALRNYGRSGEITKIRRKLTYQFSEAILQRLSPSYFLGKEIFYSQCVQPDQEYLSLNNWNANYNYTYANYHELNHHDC
# Procedure, shortened: as §1
# ELF4 = ELF4 (Homo sapiens, UniProt Q99607 1-663); conditions: protein: recombinant; tags: N-terminal GST; dsDNA, one strand shown
# Procedure, shortened: as §1
# ELK4 = target: T9, ELK4 (Homo sapiens, UniProt P28324-2 1-405); conditions: protein: recombinant; tags: N-terminal GST; dsDNA, one strand shown
# T9 sequence: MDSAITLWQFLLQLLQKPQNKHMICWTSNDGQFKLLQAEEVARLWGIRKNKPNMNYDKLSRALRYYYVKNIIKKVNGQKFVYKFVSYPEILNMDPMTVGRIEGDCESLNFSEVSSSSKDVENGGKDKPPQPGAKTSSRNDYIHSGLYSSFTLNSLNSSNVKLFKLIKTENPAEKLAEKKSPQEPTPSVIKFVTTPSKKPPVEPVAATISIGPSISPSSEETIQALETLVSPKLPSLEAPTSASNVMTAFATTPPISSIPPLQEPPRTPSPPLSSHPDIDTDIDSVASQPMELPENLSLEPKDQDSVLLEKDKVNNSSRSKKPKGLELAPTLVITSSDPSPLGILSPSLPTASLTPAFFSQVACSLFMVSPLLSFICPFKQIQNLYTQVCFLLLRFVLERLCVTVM
# Procedure, shortened: as §1
# ETV2 = target: T10, ETV2 (Homo sapiens, UniProt O00321 1-342); conditions: protein: recombinant; tags: N-terminal GST; dsDNA, one strand shown
# T10 sequence: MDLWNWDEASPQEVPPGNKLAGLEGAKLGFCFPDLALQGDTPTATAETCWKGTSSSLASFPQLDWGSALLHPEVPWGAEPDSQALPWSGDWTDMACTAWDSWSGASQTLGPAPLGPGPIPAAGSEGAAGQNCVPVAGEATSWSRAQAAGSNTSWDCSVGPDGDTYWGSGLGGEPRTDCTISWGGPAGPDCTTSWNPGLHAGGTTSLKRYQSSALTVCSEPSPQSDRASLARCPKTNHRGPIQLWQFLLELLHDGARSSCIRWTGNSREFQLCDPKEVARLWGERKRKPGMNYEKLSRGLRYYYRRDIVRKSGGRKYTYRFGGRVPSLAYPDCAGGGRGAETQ
# Procedure, shortened: as §1
# ELF3 = target: T11, ELF3 (Homo sapiens, UniProt P78545 1-371); conditions: protein: recombinant; tags: N-terminal GST; dsDNA, one strand shown
# T11 sequence: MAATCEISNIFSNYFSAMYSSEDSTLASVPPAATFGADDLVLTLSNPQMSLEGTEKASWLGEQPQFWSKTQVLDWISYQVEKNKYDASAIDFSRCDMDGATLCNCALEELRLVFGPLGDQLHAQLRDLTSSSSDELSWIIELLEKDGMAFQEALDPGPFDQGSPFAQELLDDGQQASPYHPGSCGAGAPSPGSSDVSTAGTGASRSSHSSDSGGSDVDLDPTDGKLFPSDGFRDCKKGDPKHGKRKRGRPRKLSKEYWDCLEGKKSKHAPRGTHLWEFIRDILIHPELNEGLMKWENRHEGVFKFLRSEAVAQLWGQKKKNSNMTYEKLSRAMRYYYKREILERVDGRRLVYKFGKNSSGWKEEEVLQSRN
# Procedure, shortened: as §1
# CRX = CRX (Homo sapiens, UniProt O43186 1-299); conditions: protein: recombinant; tags: N-terminal GST; dsDNA, one strand shown
# Procedure, shortened: as §1
# ETV1 = ETV1 (Homo sapiens, UniProt P50549 1-477); conditions: protein: recombinant; tags: N-terminal GST; dsDNA, one strand shown
# Procedure, shortened: as §1
# Sequence of ETV5 (P41161 whole entry): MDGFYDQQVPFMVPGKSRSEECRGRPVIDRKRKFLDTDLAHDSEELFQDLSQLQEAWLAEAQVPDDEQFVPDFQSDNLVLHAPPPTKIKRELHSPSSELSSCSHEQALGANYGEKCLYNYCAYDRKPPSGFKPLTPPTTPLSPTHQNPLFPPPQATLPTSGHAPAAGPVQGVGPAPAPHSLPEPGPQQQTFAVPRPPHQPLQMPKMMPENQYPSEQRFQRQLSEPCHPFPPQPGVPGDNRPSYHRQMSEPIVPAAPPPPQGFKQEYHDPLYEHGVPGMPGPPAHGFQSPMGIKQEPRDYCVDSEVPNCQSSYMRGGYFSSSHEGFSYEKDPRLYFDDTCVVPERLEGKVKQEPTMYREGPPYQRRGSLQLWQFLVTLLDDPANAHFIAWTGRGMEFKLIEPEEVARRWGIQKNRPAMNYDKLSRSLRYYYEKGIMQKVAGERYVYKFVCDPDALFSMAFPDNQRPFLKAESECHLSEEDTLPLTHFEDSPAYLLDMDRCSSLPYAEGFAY
# Sequence of CRX (O43186 whole entry): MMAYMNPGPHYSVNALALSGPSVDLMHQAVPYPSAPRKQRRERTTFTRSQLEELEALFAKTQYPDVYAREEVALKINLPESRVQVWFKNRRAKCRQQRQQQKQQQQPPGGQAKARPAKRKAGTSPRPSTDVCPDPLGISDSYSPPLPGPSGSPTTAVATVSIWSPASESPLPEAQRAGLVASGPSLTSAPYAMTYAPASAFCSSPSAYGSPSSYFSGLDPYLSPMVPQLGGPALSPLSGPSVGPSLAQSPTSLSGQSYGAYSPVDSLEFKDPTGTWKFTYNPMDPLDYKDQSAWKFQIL
# Sequence of ELF1 (P32519 whole entry): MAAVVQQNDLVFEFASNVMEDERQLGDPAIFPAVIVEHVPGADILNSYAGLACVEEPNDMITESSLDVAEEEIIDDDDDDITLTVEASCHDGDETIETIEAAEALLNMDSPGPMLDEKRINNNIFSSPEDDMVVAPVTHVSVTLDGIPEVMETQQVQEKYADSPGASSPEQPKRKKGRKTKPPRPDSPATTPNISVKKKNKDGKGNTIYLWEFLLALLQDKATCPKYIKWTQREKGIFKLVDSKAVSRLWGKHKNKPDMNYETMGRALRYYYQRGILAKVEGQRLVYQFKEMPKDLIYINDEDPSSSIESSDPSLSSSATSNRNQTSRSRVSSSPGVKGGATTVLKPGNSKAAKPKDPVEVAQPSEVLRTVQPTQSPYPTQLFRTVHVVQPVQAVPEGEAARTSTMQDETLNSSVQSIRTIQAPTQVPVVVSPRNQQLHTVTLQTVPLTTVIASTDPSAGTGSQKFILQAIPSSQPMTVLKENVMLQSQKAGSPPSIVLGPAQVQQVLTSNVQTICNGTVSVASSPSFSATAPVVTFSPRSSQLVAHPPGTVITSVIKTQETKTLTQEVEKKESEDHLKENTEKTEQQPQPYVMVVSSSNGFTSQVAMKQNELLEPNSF
# Sequence of ELF4 (Q99607 whole entry): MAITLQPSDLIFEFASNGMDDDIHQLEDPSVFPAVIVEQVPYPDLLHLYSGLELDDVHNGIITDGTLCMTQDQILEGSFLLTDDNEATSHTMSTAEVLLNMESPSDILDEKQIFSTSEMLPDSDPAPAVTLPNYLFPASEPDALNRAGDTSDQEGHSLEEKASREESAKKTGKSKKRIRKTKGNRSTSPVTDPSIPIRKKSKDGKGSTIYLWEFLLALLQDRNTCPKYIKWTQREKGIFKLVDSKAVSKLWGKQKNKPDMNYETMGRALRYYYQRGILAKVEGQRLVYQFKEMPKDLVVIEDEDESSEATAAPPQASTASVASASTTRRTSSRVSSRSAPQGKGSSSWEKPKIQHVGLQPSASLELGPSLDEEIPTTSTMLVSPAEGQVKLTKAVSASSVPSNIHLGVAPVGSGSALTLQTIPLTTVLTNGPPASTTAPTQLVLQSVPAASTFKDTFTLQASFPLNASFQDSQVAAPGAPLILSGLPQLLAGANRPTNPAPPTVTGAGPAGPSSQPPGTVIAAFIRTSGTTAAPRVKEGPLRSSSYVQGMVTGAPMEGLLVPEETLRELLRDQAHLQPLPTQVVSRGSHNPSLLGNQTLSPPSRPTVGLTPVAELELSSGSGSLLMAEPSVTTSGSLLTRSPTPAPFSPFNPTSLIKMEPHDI
# Sequence of ETV1 (P50549 whole entry): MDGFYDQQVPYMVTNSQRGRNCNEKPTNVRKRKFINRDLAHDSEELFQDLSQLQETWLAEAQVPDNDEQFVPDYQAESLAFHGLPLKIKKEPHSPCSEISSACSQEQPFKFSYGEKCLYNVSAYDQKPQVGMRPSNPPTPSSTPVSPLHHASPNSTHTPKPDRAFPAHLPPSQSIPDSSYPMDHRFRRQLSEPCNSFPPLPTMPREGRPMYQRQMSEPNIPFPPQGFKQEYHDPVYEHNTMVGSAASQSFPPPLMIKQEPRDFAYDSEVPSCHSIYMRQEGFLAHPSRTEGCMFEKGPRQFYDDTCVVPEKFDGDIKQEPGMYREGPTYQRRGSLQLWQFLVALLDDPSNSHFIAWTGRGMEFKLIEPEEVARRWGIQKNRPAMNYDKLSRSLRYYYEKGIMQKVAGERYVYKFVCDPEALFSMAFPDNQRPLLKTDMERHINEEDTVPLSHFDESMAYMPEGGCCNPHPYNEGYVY
# Sequence of HSF1 (Q00613 whole entry): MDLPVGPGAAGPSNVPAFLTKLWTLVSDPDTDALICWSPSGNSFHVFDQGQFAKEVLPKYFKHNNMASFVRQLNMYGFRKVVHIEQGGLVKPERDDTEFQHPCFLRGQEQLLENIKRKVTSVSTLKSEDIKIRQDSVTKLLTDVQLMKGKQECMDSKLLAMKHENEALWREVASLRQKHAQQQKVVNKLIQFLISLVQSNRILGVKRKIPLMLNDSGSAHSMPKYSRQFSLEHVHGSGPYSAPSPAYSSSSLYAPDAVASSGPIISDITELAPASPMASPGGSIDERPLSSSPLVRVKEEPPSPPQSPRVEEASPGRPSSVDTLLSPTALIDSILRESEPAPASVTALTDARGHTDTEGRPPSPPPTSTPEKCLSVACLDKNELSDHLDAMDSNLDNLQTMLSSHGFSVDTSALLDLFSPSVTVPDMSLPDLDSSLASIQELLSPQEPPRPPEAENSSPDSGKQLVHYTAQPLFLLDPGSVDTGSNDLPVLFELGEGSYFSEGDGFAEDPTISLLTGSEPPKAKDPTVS
# Sequence of SPIB (Q01892 whole entry): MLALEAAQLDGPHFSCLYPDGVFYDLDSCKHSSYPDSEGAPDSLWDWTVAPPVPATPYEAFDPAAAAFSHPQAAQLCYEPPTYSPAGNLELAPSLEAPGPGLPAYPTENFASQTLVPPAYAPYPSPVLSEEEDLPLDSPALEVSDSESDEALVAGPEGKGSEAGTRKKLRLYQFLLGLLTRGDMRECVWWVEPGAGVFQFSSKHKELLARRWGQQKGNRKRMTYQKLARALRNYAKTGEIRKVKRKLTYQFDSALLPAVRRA
sequence,measurement,setting,value
AGATCC,binding signal,FLI1,"1.05 fold enrichment (6-mer frequency, TF over GST control)"
same,binding signal,ELK1,"1.12 fold enrichment (6-mer frequency, TF over GST control)"
same,binding signal,GABPA,"1.09 fold enrichment (6-mer frequency, TF over GST control)"
same,binding signal,ERG,"1.15 fold enrichment (6-mer frequency, TF over GST control)"
same,binding signal,ELF1,"1.1 fold enrichment (6-mer frequency, TF over GST control)"
same,binding signal,EHF,"1.12 fold enrichment (6-mer frequency, TF over GST control)"
same,binding signal,SPI1,"1.03 fold enrichment (6-mer frequency, TF over GST control)"
same,binding signal,SPIB,"1.18 fold enrichment (6-mer frequency, TF over GST control)"
same,binding signal,ELK3,"1.1 fold enrichment (6-mer frequency, TF over GST control)"
same,binding signal,FEV,"1.14 fold enrichment (6-mer frequency, TF over GST control)"
same,binding signal,ETV5,"1.14 fold enrichment (6-mer frequency, TF over GST control)"
same,binding signal,HSF1,"1.11 fold enrichment (6-mer frequency, TF over GST control)"
same,binding signal,SPIC,"1.16 fold enrichment (6-mer frequency, TF over GST control)"
same,binding signal,ELF4,"1.14 fold enrichment (6-mer frequency, TF over GST control)"
same,binding signal,ELK4,"1.17 fold enrichment (6-mer frequency, TF over GST control)"
same,binding signal,ETV2,"1.06 fold enrichment (6-mer frequency, TF over GST control)"
same,binding signal,ELF3,"1.06 fold enrichment (6-mer frequency, TF over GST control)"
same,binding signal,CRX,"1.11 fold enrichment (6-mer frequency, TF over GST control)"
same,binding signal,ETV1,"1.14 fold enrichment (6-mer frequency, TF over GST control)"
